Reference: PubChem BioAssay (EPA / NIEHS)
Several values for one entry are separate records, joined by “and”; a condition that tells them apart may be missing. Equal values may be shown once. Results filed as inconclusive are left out. Some compounds were tested as several samples or in several runs, with calls that do not always agree. Activity calls are given as the source filed them. How the source made its calls, unless noted: active means hit-call score of the fitted dose curve at least 0.9, where 1 is the maximum; inactive means score below 0.9.

Tested on: not listed separately
Experiment: ATG_TGFb_CIS: Attagene CIS-FACTORIAL HepG2 Assay for human Transforming Growth Factor (TGF) (AID 2282967)
Conditions: HepG2 Attagene CIS TGFb reporter, mRNA transcription; actives raise or lower the signal
Summary of the method: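 Bidirectional fitting relative to DMSO gave the endpoint. Underlying data: reporter mRNA from HepG2 cells carrying transiently transfected cis-regulated reporter constructs, harvested 24 h after dosing and analyzed by RT-PCR and capillary electrophoresis.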
With `S=C([S-])NCCNC(=S)[S-].[Mn+2]` the outcome was “inactive”.
With `CCN(Cc1c(F)cccc1Cl)c1c([N+](=O)[O-])cc(C(F)(F)F)cc1[N+](=O)[O-]` the outcome was “inactive”.
For `CC(=O)[C@H]1CC[C@H]2[C@@H]3CCC4=CC(=O)CC[C@]4(C)[C@H]3CC[C@]12C`, the outcome was “inactive”.
In the case of `CN(C)C(=O)Nc1ccc(Cl)c(Cl)c1`, the outcome is reported as “inactive”.
For `C[C@]12CC[C@@H]3c4ccc(O)cc4C[C@@H](CCCCCCCCCS(=O)CCCC(F)(F)C(F)(F)F)[C@H]3[C@@H]1CC[C@@H]2O` (stereo partly specified), the outcome was “inactive”.
For `O=C(c1ccccc1)C1CCCCC1`, the outcome was “inactive”.
In the case of `O=C(c1ccc(O)cc1O)c1ccc(O)cc1O`, the outcome is reported as “inactive”.
For `CC(=O)S[C@@H]1CC2=CC(=O)CC[C@]2(C)[C@H]2CC[C@@]3(C)[C@@H](CC[C@@]34CCC(=O)O4)[C@H]12`, the outcome was “inactive”.

Tested on: not listed separately
Experiment: ATG_VDRE_CIS: Attagene CIS-FACTORIAL HepG2 Assay for human Vitamin D Receptor Element (VDRE) (AID 2282968)
Conditions: HepG2 VDRE cis-reporter transcription, actives raise or lower the signal
Summary of the method: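 Measures endogenous factor activity through cis-element-driven reporter transcripts in transiently transfected HepG2. Cells are treated 24 h; reporter mRNA is quantified by RT-PCR and capillary electrophoresis; fitting is bidirectional.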
For `CCC(O)=C1C(=O)CC(C(=O)O)CC1=O` (stereo unspecified), the outcome was “inactive”.
In the case of `COC(=O)c1cccc(C)c1S(=O)(=O)NC(=O)Nc1nc(OCC(F)(F)F)nc(N(C)C)n1`, the outcome is reported as “inactive”.
In the case of `N[C@@H](Cc1cc(I)c(Oc2ccc(O)c(I)c2)c(I)c1)C(=O)O`, the outcome is reported as “inactive”.
With `S=C([S-])NCCNC(=S)[S-].[Mn+2]` the outcome was “inactive”.
For `CCN(Cc1c(F)cccc1Cl)c1c([N+](=O)[O-])cc(C(F)(F)F)cc1[N+](=O)[O-]`, the AC50 was 1.87 µM (active).
In the case of `CC(=O)[C@H]1CC[C@H]2[C@@H]3CCC4=CC(=O)CC[C@]4(C)[C@H]3CC[C@]12C`, the AC50 is reported as 26.5 µM (active) [middle of 4 runs].
With `S=C(S)NCCNC(=S)S.[Mn+2].[S-]C([S-])=NCCN=C([S-])[S-].[Zn+2]` the AC50 was 30.3 µM (active) and 11.4 µM (active) and the outcome was “inactive”.
For `C#CCOC(=O)[C@@H](C)Oc1ccc(Oc2ncc(Cl)cc2F)cc1`, the outcome was “inactive”.
With `c1ccc2[nH]c(-c3cscn3)nc2c1` the outcome was “inactive”.
With `CCCN(CCC)c1c([N+](=O)[O-])cc(C(F)(F)F)c(N)c1[N+](=O)[O-]` the AC50 was 3.57 µM (active).
In the case of `COC(=O)c1ccccc1C(=O)O`, the outcome is reported as “inactive”.
In the case of `CC1(C)C(C=C(Cl)Cl)C1C(=O)OCc1cccc(Oc2ccccc2)c1` (stereo unspecified), the AC50 is reported as 10 µM (active).
In the case of `C[C@]12CC[C@@H]3c4ccc(O)cc4C[C@@H](CCCCCCCCCS(=O)CCCC(F)(F)C(F)(F)F)[C@H]3[C@@H]1CC[C@@H]2O` (stereo partly specified), the AC50 is reported as 1 µM (active) and 1.5 µM (active) and the outcome is reported as “inactive”.
For `CCC(C)OC(=O)N1CCCCC1CCO` (stereo unspecified), the AC50 was 46.5 µM (active) and the outcome was “inactive”.
In the case of `COCCO`, the outcome is reported as “inactive”.
For `c1ccc(Nc2ccccc2)cc1`, the AC50 was 100 µM (active) and the outcome was “inactive”.
With `O=C(c1ccccc1)C1CCCCC1` the AC50 was 42.8 µM (active) and the outcome was “inactive”.
For `COc1c(Cl)ccc(Cl)c1C(=O)O`, the outcome was “inactive”.
With `O=C(c1ccc(O)cc1O)c1ccc(O)cc1O` the outcome was “inactive”.
In the case of `CCOC(=O)c1ccc(O)cc1`, the AC50 is reported as 42.8 µM (active) and the outcome is reported as “inactive”.
With `O=C(O)C1(C(=O)Nc2ccc(Cl)cc2Cl)CC1` the outcome was “inactive”.
For `CC(C)(C)[C@@H](O)[C@@H](Cc1ccc(Cl)cc1)n1cncn1`, the AC50 was 14 µM (active).
In the case of `CCOC(=O)C(C)Oc1ccc(Oc2cnc3cc(Cl)ccc3n2)cc1` (stereo unspecified), the outcome is reported as “inactive”.
With `N#CSCSc1nc2ccccc2s1` the outcome was “inactive”.
For `CC(=O)S[C@@H]1CC2=CC(=O)CC[C@]2(C)[C@H]2CC[C@@]3(C)[C@@H](CC[C@@]34CCC(=O)O4)[C@H]12`, the AC50 was 25 µM (active) [middle of 4 runs] and the outcome was “inactive”.
With `CC(C)CCCCCCc1ccc(O)cc1` the AC50 was 2.96 µM (active) and 11.1 µM (active) and 10.3 µM (active) and the outcome was “inactive”.
For `CCOC(=O)NCCOc1ccc(Oc2ccccc2)cc1`, the AC50 was 27.4 µM (active).
In the case of `CCNc1nc(N)nc(Cl)n1`, the outcome is reported as “inactive”.

Biological target: Nuclear receptor subfamily 1 group I member 3 (Homo sapiens) (UniProt Q14994)
Sequence (Q14994 whole entry, looked up): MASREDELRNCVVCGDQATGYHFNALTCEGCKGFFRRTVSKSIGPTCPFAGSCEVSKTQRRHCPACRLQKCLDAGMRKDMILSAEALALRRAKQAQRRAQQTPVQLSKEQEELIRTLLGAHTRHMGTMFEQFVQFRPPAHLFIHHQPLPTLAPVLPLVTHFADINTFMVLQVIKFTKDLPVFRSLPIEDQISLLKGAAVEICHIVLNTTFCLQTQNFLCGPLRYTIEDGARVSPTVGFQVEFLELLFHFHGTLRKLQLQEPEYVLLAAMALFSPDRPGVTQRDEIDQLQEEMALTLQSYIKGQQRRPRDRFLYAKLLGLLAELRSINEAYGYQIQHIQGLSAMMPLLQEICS
Experiment: ATG_CAR_TRANS: Attagene TRANS-FACTORIAL HepG2 Assay for human Constitutive Androstane Receptor (CAR) (AID 2282969; active means hit-call score of the fitted dose curve at least 0.9, where 1 is the maximum;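 further: activators raise reporter mRNA above DMSO so AC50 marks induction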)
Conditions: HepG2 Attagene TRANS-FACTORIAL CAR reporter
Summary of the method: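 Signal is reporter mRNA induction relative to DMSO, measured 24 h after dosing by RT-PCR with fluorescent primer extension and capillary electrophoresis. Human HepG2 liver cells carried transiently transfected chimeric NR-Gal4/GAL4-UAS reporter constructs.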
With `CCC(O)=C1C(=O)CC(C(=O)O)CC1=O` (stereo unspecified) the outcome was “inactive”.
For `COC(=O)c1cccc(C)c1S(=O)(=O)NC(=O)Nc1nc(OCC(F)(F)F)nc(N(C)C)n1`, the outcome was “inactive”.
For `N[C@@H](Cc1cc(I)c(Oc2ccc(O)c(I)c2)c(I)c1)C(=O)O`, the outcome was “inactive”.
In the case of `CCN(Cc1c(F)cccc1Cl)c1c([N+](=O)[O-])cc(C(F)(F)F)cc1[N+](=O)[O-]`, the outcome is reported as “inactive”.
For `CN(C)C(=O)Nc1ccc(Cl)c(Cl)c1`, the outcome was “inactive”.
For `CCCN(CCC)c1c([N+](=O)[O-])cc(C(F)(F)F)c(N)c1[N+](=O)[O-]`, the outcome was “inactive”.
With `CC1(C)C(C=C(Cl)Cl)C1C(=O)OCc1cccc(Oc2ccccc2)c1` (stereo unspecified) the outcome was “inactive”.
In the case of `CCC(C)OC(=O)N1CCCCC1CCO` (stereo unspecified), the outcome is reported as “inactive”.
With `COCCO` the outcome was “inactive”.
In the case of `c1ccc(Nc2ccccc2)cc1`, the outcome is reported as “inactive”.
With `O=C(c1ccccc1)C1CCCCC1` the outcome was “inactive”.
For `COc1c(Cl)ccc(Cl)c1C(=O)O`, the outcome was “inactive”.
For `O=C(c1ccc(O)cc1O)c1ccc(O)cc1O`, the outcome was “inactive”.
For `CCOC(=O)c1ccc(O)cc1`, the outcome was “inactive”.
In the case of `O=C(O)C1(C(=O)Nc2ccc(Cl)cc2Cl)CC1`, the outcome is reported as “inactive”.
For `CC(C)(c1ccc(O)cc1)c1ccc(O)cc1`, the outcome was “inactive”.
For `CCOC(=O)C(C)Oc1ccc(Oc2cnc3cc(Cl)ccc3n2)cc1` (stereo unspecified), the outcome was “inactive”.
In the case of `N#CSCSc1nc2ccccc2s1`, the outcome is reported as “inactive”.
For `CC(=O)S[C@@H]1CC2=CC(=O)CC[C@]2(C)[C@H]2CC[C@@]3(C)[C@@H](CC[C@@]34CCC(=O)O4)[C@H]12`, the outcome was “inactive”.
With `CC(C)CCCCCCc1ccc(O)cc1` the outcome was “inactive”.
For `CCOC(=O)NCCOc1ccc(Oc2ccccc2)cc1`, the outcome was “inactive”.
With `CCNc1nc(N)nc(Cl)n1` the outcome was “inactive”.
